Experimental findings from PMC7862700, “An all-to-all approach to the identification of sequence-specific readers for epigenetic DNA modifications on cytosine” are described below.

Holding throughout (assay): DAPPL (digital affinity profiling via proximity ligation, sequencing); 10 mM Tris-HCl pH 7.5, 50 mM NaCl, 1 mM DTT, 4% glycerol, room temperature, 30 min; GST-TFs on glutathione beads, 16-mer random dsDNA library, 0.1% formaldehyde crosslink after washing; high values mean tight binding
Settings in all cases: protein: recombinant; tags: N-terminal GST; dsDNA, one strand shown

One experiment deals with T1, ELK1 (Homo sapiens, UniProt P19419 1-428).
T1 sequence: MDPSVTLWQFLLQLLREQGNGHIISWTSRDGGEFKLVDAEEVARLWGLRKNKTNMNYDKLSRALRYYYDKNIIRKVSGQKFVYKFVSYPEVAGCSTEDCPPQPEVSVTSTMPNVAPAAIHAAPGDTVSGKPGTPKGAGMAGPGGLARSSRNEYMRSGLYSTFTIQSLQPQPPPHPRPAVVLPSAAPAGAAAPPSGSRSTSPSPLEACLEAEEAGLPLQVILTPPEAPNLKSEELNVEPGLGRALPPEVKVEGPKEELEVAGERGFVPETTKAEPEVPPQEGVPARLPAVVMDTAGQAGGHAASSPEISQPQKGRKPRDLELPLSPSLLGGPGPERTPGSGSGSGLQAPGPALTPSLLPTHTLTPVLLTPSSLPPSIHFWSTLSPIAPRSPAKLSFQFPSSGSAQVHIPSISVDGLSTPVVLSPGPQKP
Summed up:
(§1)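 GST fusions of human transcription factors were expressed in yeast and captured with glutathione beads. Once given DNA barcodes and pooled alongside a tag-only sample, they were incubated for 30 min at room temperature with 200 nmole of a random double-stranded 16-mer DNA library in Tris/NaCl/DTT/glycerol buffer, then washed, crosslinked (0.1% formaldehyde), proximity-ligated, PCR-amplified and sequenced on an Illumina NextSeq500. The binding signal of each hexamer is its read frequency for a factor divided by its frequency for the tag-only sample.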

The target in the next experiment is T2, ERG (Homo sapiens, UniProt P11308 1-479).
T2 sequence: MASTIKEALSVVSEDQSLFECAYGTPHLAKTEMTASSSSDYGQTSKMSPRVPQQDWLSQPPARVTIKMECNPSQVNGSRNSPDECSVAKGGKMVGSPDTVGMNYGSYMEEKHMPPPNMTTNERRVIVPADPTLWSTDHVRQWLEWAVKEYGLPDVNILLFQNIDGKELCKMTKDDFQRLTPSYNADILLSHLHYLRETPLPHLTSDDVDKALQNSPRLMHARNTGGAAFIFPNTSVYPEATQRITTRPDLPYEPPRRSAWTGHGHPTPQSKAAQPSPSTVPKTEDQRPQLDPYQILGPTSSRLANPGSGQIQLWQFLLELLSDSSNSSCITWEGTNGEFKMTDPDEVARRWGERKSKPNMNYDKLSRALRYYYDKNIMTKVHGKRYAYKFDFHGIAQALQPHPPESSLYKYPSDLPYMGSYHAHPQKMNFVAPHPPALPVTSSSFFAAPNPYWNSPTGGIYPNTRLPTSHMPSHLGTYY
Summed up:
as §1

A further experiment concerns the target ELF1 (Homo sapiens, UniProt P32519 1-619). In a few lines: as §1
The target in another experiment is T3, EHF (Homo sapiens, UniProt Q9NZC4 1-300).
T3 sequence: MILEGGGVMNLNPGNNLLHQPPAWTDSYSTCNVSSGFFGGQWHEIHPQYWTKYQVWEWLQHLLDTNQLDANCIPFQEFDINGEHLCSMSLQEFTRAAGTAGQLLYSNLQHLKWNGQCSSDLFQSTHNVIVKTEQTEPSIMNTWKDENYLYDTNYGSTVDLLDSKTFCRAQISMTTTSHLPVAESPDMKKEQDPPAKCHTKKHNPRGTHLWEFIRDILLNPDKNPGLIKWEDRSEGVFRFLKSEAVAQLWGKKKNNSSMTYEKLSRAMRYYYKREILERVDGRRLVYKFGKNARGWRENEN
Summed up:
as §1

The target in a further experiment is SPIB (Homo sapiens, UniProt Q01892 1-262). Summed up:
as §1

The target in a further experiment is T4, FEV (Homo sapiens, UniProt Q99581 1-238).
T4 sequence: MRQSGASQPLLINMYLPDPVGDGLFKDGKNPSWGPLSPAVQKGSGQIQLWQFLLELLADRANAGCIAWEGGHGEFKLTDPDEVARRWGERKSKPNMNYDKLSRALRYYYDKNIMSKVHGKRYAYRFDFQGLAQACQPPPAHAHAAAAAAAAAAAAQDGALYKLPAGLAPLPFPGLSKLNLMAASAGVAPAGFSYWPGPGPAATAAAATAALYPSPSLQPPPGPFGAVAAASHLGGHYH
In a few lines:
as §1

The target of another experiment is ETV5 (Homo sapiens, UniProt P41161 1-510). In a few lines: as §1
For a further experiment, the target named is ELF4 (Homo sapiens, UniProt Q99607 1-663). Summed up: as §1
The next experiment has as its target T5, ELK4 (Homo sapiens, UniProt P28324-2 1-405).
T5 sequence: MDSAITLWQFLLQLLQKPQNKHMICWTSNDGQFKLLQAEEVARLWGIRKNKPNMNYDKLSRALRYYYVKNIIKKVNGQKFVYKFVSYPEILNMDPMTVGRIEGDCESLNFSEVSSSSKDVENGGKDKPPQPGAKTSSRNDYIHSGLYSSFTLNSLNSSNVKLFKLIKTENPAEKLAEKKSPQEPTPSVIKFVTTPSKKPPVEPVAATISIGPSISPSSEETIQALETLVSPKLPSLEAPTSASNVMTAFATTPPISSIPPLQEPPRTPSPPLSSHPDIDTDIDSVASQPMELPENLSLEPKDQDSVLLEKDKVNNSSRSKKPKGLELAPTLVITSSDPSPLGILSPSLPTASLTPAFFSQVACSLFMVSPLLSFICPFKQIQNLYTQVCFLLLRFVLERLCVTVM
In a few lines:
as §1

Another experiment concerns the target ETV1 (Homo sapiens, UniProt P50549 1-477). In a few lines:
as §1

Another experiment deals with T6, ERF (Homo sapiens, UniProt P50548 1-548).
T6 sequence: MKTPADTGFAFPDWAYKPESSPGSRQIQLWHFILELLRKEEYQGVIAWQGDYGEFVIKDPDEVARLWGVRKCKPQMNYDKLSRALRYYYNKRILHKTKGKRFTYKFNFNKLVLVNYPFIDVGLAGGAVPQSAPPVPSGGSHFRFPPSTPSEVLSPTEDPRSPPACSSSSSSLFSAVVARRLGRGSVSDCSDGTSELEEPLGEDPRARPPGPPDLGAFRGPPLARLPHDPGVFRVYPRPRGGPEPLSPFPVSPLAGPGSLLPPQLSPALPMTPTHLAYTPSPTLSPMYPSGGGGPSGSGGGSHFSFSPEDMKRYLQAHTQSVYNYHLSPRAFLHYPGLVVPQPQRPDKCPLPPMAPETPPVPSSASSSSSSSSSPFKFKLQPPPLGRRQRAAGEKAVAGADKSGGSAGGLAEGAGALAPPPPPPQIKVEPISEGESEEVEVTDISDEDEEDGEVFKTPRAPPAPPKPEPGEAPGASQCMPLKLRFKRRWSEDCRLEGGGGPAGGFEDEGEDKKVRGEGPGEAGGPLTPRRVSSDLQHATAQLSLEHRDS
In a few lines:
as §1

A further experiment has as its target T7, ETV3L (Homo sapiens, UniProt Q6ZN32 1-361).
T7 sequence: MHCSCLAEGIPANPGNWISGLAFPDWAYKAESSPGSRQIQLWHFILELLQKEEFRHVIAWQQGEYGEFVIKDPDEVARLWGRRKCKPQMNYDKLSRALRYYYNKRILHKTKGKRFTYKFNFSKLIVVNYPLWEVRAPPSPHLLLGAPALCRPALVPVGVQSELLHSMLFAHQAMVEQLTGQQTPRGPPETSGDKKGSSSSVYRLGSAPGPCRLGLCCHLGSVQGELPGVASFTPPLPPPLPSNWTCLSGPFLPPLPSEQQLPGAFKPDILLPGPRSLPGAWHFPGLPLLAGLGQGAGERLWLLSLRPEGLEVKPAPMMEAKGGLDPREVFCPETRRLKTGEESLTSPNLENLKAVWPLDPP
In a few lines: as §1

Another experiment concerns the target T8, ETS2 (Homo sapiens, UniProt P15036 1-469).
T8 sequence: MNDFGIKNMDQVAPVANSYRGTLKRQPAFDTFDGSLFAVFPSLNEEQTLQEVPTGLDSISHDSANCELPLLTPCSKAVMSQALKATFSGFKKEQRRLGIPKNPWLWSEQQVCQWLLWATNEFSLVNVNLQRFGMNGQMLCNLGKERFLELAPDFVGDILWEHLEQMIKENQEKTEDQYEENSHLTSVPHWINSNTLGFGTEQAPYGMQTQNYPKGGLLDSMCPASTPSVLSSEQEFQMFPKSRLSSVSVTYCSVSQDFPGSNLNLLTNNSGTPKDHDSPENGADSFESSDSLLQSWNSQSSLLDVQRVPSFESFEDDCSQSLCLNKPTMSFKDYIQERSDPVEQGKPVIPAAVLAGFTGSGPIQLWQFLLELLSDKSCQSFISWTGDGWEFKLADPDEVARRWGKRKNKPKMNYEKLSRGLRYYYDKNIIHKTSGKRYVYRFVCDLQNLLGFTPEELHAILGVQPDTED
Summed up: as §1

A further experiment has as its target T9, ETV7 (Homo sapiens, UniProt Q9Y603 1-341).
T9 sequence: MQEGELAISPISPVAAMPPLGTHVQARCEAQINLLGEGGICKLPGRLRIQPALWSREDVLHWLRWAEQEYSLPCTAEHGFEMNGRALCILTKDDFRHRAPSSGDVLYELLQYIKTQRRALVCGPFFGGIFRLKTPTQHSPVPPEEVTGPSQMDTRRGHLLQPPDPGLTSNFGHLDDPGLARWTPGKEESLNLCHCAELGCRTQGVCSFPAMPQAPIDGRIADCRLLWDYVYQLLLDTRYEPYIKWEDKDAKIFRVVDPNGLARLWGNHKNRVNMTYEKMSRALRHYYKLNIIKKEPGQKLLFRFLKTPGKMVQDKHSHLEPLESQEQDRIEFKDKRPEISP
Summed up: as §1

In the next experiment the target is T10, ETV3 (Homo sapiens, UniProt P41162-2 1-143).
T10 sequence: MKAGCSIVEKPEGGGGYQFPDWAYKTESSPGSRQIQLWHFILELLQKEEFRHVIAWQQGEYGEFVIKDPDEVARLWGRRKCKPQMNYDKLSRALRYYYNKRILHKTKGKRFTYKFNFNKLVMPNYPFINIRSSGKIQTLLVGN
Summed up: as §1

The target of the next experiment is ETV6 (Homo sapiens, UniProt P41212 1-452). In a few lines: as §1
Chain of ETV6 (P41212 whole entry): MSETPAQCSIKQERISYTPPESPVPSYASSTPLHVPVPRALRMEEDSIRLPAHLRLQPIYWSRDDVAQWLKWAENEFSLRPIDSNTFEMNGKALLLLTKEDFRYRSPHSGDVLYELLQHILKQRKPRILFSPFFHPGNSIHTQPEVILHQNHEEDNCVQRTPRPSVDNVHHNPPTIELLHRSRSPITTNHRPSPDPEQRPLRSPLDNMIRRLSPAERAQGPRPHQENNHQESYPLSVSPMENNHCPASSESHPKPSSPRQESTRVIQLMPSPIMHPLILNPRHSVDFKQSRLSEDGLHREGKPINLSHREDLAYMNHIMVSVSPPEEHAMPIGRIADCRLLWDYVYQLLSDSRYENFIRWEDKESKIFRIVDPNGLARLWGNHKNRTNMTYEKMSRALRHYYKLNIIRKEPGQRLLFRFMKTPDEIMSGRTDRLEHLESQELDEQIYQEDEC

Chain of ETV1 (P50549 whole entry): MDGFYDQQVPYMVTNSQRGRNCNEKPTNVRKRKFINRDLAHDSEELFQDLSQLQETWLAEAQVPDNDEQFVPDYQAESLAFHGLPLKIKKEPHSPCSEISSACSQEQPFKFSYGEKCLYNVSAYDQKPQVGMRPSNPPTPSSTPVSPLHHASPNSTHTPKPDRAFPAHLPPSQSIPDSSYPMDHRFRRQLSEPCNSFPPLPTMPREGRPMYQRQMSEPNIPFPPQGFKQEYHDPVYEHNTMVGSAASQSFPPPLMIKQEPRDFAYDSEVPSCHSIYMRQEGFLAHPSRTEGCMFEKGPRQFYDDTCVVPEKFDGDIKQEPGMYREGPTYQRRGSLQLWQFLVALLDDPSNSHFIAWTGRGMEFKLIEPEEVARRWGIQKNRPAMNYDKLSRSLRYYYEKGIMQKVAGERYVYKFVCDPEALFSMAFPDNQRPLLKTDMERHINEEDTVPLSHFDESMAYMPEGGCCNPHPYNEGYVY
Chain of ELF4 (Q99607 whole entry): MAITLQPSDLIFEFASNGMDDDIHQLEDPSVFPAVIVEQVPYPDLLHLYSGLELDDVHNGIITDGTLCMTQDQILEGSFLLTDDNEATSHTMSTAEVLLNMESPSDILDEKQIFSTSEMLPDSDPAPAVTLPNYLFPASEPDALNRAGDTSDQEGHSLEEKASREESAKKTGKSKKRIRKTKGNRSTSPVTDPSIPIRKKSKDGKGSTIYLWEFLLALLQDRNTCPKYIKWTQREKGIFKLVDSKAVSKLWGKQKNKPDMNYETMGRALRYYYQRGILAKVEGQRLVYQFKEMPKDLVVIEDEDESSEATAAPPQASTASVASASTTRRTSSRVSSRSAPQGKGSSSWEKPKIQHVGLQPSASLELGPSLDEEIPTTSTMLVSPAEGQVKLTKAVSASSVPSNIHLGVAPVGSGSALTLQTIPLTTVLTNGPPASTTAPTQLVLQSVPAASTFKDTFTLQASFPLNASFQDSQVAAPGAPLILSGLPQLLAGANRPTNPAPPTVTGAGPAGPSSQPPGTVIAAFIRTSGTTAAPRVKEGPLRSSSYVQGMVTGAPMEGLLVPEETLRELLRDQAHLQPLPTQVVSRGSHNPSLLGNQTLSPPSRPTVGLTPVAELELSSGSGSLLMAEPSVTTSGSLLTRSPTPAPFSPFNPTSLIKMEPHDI
Chain of ELF1 (P32519 whole entry): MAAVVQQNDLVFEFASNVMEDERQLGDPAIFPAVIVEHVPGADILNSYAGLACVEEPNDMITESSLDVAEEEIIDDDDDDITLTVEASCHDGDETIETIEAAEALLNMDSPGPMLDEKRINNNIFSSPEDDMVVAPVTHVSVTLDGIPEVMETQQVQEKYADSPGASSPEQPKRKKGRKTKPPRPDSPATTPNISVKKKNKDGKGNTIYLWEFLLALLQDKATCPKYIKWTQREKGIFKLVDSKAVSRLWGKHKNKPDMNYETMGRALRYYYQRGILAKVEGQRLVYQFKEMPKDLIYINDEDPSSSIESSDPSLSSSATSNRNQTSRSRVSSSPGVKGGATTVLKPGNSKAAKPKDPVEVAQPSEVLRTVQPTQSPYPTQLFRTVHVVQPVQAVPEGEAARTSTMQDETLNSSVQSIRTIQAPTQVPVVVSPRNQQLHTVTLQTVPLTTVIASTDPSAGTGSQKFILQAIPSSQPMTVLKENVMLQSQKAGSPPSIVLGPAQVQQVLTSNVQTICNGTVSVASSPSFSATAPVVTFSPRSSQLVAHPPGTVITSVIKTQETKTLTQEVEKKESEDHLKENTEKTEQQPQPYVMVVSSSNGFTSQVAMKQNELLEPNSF
Chain of ETV5 (P41161 whole entry): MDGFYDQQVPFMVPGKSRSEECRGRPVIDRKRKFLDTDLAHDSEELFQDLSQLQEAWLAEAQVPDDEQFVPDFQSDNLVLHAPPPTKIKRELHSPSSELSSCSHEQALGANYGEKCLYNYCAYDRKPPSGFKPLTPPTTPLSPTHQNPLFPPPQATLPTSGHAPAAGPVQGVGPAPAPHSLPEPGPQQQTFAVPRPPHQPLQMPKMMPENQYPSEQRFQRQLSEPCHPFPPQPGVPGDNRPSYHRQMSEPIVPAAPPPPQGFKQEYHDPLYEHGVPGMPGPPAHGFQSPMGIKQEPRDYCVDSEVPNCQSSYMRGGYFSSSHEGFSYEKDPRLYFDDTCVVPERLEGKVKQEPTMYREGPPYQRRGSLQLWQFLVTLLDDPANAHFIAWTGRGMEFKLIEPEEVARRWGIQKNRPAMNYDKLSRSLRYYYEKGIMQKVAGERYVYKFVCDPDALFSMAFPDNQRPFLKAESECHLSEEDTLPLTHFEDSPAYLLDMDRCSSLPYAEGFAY
Chain of SPIB (Q01892 whole entry): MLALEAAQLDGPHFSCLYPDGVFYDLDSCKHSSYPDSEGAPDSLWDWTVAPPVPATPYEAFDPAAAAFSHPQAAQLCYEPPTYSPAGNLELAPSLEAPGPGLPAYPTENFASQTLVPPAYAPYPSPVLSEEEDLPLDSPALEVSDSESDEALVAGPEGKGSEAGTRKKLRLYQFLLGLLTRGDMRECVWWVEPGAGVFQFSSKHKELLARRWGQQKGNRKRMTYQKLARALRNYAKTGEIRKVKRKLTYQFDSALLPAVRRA

Take GGTACA: the binding signal in the experiment with ELK1 was 1.08 fold enrichment (6-mer frequency, TF over GST control); with ERG, 1.09 fold enrichment (6-mer frequency, TF over GST control); with ELF1, 1.03 fold enrichment (6-mer frequency, TF over GST control); with EHF, 1.05 fold enrichment (6-mer frequency, TF over GST control); in the experiment with SPIB, 1.11 fold enrichment (6-mer frequency, TF over GST control); with FEV it was 1.03 fold enrichment (6-mer frequency, TF over GST control). The binding signal with ETV5 is 1.05 fold enrichment (6-mer frequency, TF over GST control); with ELF4, 1 fold enrichment (6-mer frequency, TF over GST control); in the experiment with ELK4, 1.11 fold enrichment (6-mer frequency, TF over GST control); with ETV1 it was 1.07 fold enrichment (6-mer frequency, TF over GST control); with ERF, 1.09 fold enrichment (6-mer frequency, TF over GST control); with ETV3L, 1.04 fold enrichment (6-mer frequency, TF over GST control). Further, the binding signal with ETS2 is 1.03 fold enrichment (6-mer frequency, TF over GST control); with ETV7, 1.11 fold enrichment (6-mer frequency, TF over GST control); in the experiment with ETV3, 1.09 fold enrichment (6-mer frequency, TF over GST control); in the experiment with ETV6 it was 1.11 fold enrichment (6-mer frequency, TF over GST control).
